An excerpt weighted towards active compounds, which were near 3.5% of everything screened.
Anthrax LF prot: anthrax lethal factor protease inhibition; inhibition, % at 10 µM; multiplex microsphere protease cleavage assay, LF; 0.12% of 360,000 active
Target sequence (P15917 whole entry, looked up): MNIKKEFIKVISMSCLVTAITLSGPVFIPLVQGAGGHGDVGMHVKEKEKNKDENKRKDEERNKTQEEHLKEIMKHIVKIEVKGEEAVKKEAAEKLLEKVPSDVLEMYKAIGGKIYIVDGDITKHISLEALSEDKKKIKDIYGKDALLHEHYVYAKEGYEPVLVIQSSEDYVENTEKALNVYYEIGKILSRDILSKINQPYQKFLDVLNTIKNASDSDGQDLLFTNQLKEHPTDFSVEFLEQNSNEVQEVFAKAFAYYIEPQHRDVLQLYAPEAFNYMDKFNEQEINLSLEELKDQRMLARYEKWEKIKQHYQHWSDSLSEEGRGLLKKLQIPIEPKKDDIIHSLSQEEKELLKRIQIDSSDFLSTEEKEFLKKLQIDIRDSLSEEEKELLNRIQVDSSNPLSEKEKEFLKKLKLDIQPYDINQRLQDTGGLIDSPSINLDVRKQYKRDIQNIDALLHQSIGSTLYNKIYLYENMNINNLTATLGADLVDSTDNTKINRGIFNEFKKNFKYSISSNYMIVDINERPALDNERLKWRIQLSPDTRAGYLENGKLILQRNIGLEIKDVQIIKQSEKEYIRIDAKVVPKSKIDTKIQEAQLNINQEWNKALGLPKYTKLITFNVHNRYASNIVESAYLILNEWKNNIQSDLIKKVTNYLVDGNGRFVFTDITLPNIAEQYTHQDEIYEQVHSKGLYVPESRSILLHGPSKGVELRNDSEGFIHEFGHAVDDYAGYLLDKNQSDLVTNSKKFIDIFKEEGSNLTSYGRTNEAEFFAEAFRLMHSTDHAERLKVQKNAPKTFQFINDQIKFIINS
Bead autofluor: counter-screen for toxin protease inhibitors: compound fluorescence; 3.1% of 360,000 active; AID 624483; compound autofluorescence counterscreen, microsphere flow cytometry; hits give high values; fluorescence intensity (no concentration beside the values); in the data active = fluorescence intensity above about 16000; inconclusive = no clear call, values can overlap the other calls
BoNT F protease: BoNT F light chain protease inhibition; Multiplex microsphere protease cleavage assay, flow cytometry; inhibition, % at 10 µM; 0.22% of 360,000 active; AID 588497; in the data active = inhibition above about 35%, passing the limit was not always enough; inconclusive = no clear call, values can overlap the other calls
BoNT-A LC inh2: inhibitors of Botulinum neurotoxin A light chain protease; multiplex microsphere protease substrate cleavage, flow cytometry; inhibition, % at 10 µM; 0.17% of 360,000 active
Numbers stand for hits; - = inactive; ? = inconclusive; ! = a repeat was not active. Rule as the data show it, unless noted: active = inhibition above about 30%; inconclusive = no clear call, values can overlap the other calls; inactive = below that.

SMILES	Anthrax LF prot	Bead autofluor	BoNT F protease	BoNT-A LC inh2
CN(C(=O)Cc1c(C(=O)O)n(C)c2ccccc12)c1cccc(C(F)(F)F)c1	-	-	-	-
CN1CCc2c(c(N3CCCCC3)nc3n[nH]c(N)c23)C1	-	20525	-	?
CCCCCN(C(=O)CCC(=O)OCC(=O)N(CC)C1CCCCC1)c1c(N)n(CCCC)c(=O)[nH]c1=O	-	-	-	-
O=C(NCCCN1CCOCC1)c1ccc(CS(=O)(=O)Cc2ccc(Cl)cc2)o1	-	20919	-	-
COC(=O)C1=CN(Cc2ccc(OC)cc2)C=C(C(=O)OC)C1c1cc(OC)c(OC)c(OC)c1	-	-	41	-
CCOC(=O)C1CCCN(CCC(C)c2ccccc2)C1 (stereo not drawn)	-	21853	-	-
CCOC(=O)N1CCN(C(=O)CSc2ccccc2)CC1	-	23877	-	-
COc1ccc(S(=O)(=O)N2CCC(C)CC2)cc1N(C)S(=O)(=O)c1ccccc1	-	-	-	-
O=C(COc1ccc(Cl)cc1)NCCS(=O)(=O)N1CCN(c2ccccc2F)CC1	-	-	-	-
O=C(Nc1cc([N+](=O)[O-])ccc1N1CCCC1)c1ccccc1	-	-	-	-
CN(c1ccccc1)S(=O)(=O)c1cccc(NC(=O)Cn2cnc3ccccc3c2=O)c1	-	-	?	-
Cc1ccc2c(c1)N(CCC(=O)NCC1COc3ccccc3O1)C(=O)CO2 (stereo not drawn)	-	21396	-	-
COc1ccc(CNC(=O)N[C@H](C(=O)O)C(C)C)cc1OC	-	-	-	-
C(=N\Nc1nc2ccccc2[nH]1)/c1ccccc1	-	-	-	-
CCCn1nc2ccccc2c1P(=N)(N1CCOCC1)N1CCOCC1	-	20501	-	?
C=CCn1c(SCC(=O)N(C)c2c(N)n(Cc3ccccc3)c(=O)[nH]c2=O)nnc1-c1ccccc1OC	-	-	-	-
CCN(CC)C(=O)C1=C(C)N(Cc2ccc(OC)cc2)C(=O)C(CC(=O)NCCc2ccccn2)C1 (stereo not drawn)	-	-	-	-
NC(=O)c1ccsc1NC(=O)CSc1n[nH]c(N)n1	-	-	-	-
CCCCCCCCSC1=CC(=O)C(OC)=C(OC)C1=O	-	-	-	-
COc1ccccc1-c1cc(C(=O)Nc2cccnc2)no1	-	22187	-	-
CCOC(=O)c1ccc(N2CCCCC2)c(NS(=O)(=O)c2ccc(C)cc2)c1	-	-	-	-
S=C(c1ccc(-c2ccc(Cl)cc2)o1)N1CCCCC1	-	-	-	-
O=C1CN(C(=O)c2ccccc2Cl)c2ccccc2N1	-	-	44	-
O=C(NCc1ccc(Cl)cc1)C1C2C=CC3(CN(Cc4cccnc4)C(=O)C13)O2 (stereo not drawn)	-	25239	-	-
CCC(CO)[n+]1c(C)cc(/C=C2\Sc3ccccc3N2Cc2ccccc2)cc1C (stereo not drawn)	36	-	-	40
SMILES	Anthrax LF prot	Bead autofluor	BoNT F protease	BoNT-A LC inh2
CCC1Oc2ccc(C)cc2N(CC(=O)NCC2COc3ccccc3O2)C1=O (stereo not drawn)	-	-	-	-
CC(C)(C)c1cc(C(=O)NNC(=O)c2ccc(Cl)cc2)no1	-	-	?	-
CCn1c(SCC(=O)N/N=C/c2ccccc2OCC(=O)O)nnc1-c1ccc(C)cc1	-	-	-	-
O=C(Nc1ccc(O)c(C(=O)O)c1)Oc1ccccc1	-	-	?	-
O=C(/C=C/c1ccccc1)Nc1nnc(-c2ccco2)o1	-	-	-	-
CC(=O)c1sc2nc(-c3cccs3)cc(C(F)(F)F)c2c1N	-	-	-	-
CCN1CCc2c(sc(NC(=O)c3ccc4ccccc4c3)c2C(N)=O)C1	-	-	-	-
COc1ccccc1CNC(=O)CCn1c(=O)[nH]c2ccsc2c1=O	-	21437	-	?
Cc1cccc(NC(=O)c2ccccc2-c2ccccc2)c1	-	-	-	-
Cc1cc(NC(=O)C2CC(=O)OC2c2ccccc2)no1 (stereo not drawn)	-	23968	-	-
COc1ccc(CCNC2CC(=O)N(C)C2=O)cc1OC (stereo not drawn)	-	24224	-	-
O=C(O)c1ccccc1-c1c2cc(I)c(=O)c(I)c-2oc2c(I)c(O)c(I)cc12	33	-	38!	64
CCOC(=O)C1CCCn2c1nc1sc3c(c1c2=O)CCCC3 (stereo not drawn)	-	23606	-	-
N#Cc1cc2c(nc1SCC(=O)Nc1cc(Cl)cc(Cl)c1)C1CCN2CC1	-	20731	-	-
Cc1ccc(NC(=S)N/N=C/c2ccc([N+](=O)[O-])s2)cc1	-	-	-	47.3
Nc1ccc(/C=C/c2ccc3ncccc3c2)cc1	-	-	-	-
Cn1c(=O)c(-c2ccccc2)nc2ccccc21	-	20471	-	-
CC(=O)Nc1ccc(NC(=O)c2ccc(NS(=O)(=O)c3cc(C(C)(C)C)cc(C)c3C)cc2)cc1	-	-	-	-
Cc1oc(-c2cccc(Cl)c2)nc1CN1CCC(C(=O)NCc2cccnc2)CC1	-	22980	-	-
CCCCN1C(=O)NC(NS(=O)(=O)c2ccc(N)cc2)(C(F)(F)F)C1=O (stereo not drawn)	-	19835	-	-
COc1ccccc1N1CCN(C(=O)c2ccc(CS(=O)(=O)c3ccccc3OC)o2)CC1	-	16680	-	-
O=C(NCCc1ccccc1)c1cnc(Cl)c(Cl)c1	35	-	-	-
Cc1cc([N+](=O)[O-])nn1Cn1nc([N+](=O)[O-])cc1C	-	-	-	-
O=C(CSc1nnc(-c2ccncc2)n1CC1CCCO1)Nc1cccc(O)c1 (stereo not drawn)	-	22751	-	-
CCOC(=O)C1=C(C)NC2=C(C1c1ccc([N+](=O)[O-])cc1)S(=O)(=O)c1ccccc12 (stereo not drawn)	-	17917	-	?
SMILES	Anthrax LF prot	Bead autofluor	BoNT F protease	BoNT-A LC inh2
Cc1ccc(P(=O)(CO)c2ccc(C)cc2)cc1	-	16417	-	-
CCOC(=O)N(c1ccccc1)P1(=S)OCC(C)O1 (stereo not drawn)	-	20958	-	-
O=C(COc1ccc(Br)cc1)N/N=C1/SCC(=O)N1Cc1ccccc1	-	-	-	-
COc1ccc(C2=NS(=O)(=O)N(C)C(C(=O)NCc3ccc4c(c3)OCO4)=C2)cc1OC	-	-	-	-
CCn1c(SCc2nc3ccccc3[nH]2)nnc1-c1ccncc1	-	-	-	-
Cc1ccccc1NC(=O)CSc1nc(N)c(C#N)cc1C#N	-	16586	-	-
CC(C)CC(=O)Nc1nnc(CSCc2ccc(F)cc2)s1	-	-	-	-
C=CCn1c(C)c(C=C2C(=O)NC(=O)NC2=O)c2ccccc21	-	-	?	33
Cn1c(SCc2ccc(Br)cc2)nnc1-c1cccs1	-	16457	-	-
COc1cc(C(=O)NCCc2ccc3c(c2)OCCO3)ccc1OCC(=O)N1CCOCC1	-	16542	-	-
CCn1c(SCc2nc3ccccc3[nH]2)nnc1-c1cccnc1	-	24875	-	?
CN(CC(=O)Nc1ncn[nH]1)S(=O)(=O)c1ccc(Cl)cc1	-	-	-	-
Cc1ccc(C(=O)NC2CCN(CC(=O)Nc3ccccc3Cl)CC2)cc1	-	-	?	-
CC(Nc1ccc2ccccc2c1)C(=O)N/N=C/c1ccncc1 (stereo not drawn)	-	-	-	-
CCN1CCN(C(=O)c2nn(-c3ccccc3)c(=O)c3ccccc23)CC1	-	18559	-	-
Cc1cc(C)c(NC(=O)CN2C(=O)NC3(CCCCC3)C2=O)c(C)c1	-	20379	-	-

Screens deposited in PubChem by NMMLSC.
